# Reference: article PMC7862700, “An all-to-all approach to the identification of sequence-specific readers for epigenetic DNA modifications on cytosine”
# What was measured:
# Assay in all cases: DAPPL (digital affinity profiling via proximity ligation, sequencing); 10 mM Tris-HCl pH 7.5, 50 mM NaCl, 1 mM DTT, 4% glycerol, room temperature, 30 min; GST-TFs on glutathione beads, 16-mer random dsDNA library, 0.1% formaldehyde crosslink after washing; high values mean tight binding
# Settings in all cases: protein: recombinant; tags: N-terminal GST; dsDNA, one strand shown
# [1] = biological target: T1, FLI1 (Homo sapiens, UniProt Q01543 1-452)
# T1 sequence: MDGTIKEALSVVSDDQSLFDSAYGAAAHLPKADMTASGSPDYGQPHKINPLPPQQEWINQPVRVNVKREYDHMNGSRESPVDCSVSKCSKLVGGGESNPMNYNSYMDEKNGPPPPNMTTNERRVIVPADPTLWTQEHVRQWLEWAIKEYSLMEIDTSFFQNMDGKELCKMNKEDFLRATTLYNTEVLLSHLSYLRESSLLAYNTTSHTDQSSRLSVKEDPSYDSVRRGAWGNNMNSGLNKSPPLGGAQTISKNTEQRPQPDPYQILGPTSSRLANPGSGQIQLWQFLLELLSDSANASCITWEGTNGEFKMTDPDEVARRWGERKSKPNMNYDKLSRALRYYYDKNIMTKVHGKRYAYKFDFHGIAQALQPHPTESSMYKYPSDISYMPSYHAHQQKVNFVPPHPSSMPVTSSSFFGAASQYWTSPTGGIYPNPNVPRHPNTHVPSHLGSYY
# In short: (§1)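 Human transcription factors fused to GST were expressed in yeast, captured on glutathione beads, given DNA barcodes and pooled with a GST-only negative control. Pools were incubated with 200 nmole of a 16-mer random double-stranded DNA library in Tris/NaCl/DTT/glycerol buffer at room temperature for 30 min. They were then washed, crosslinked with 0.1% formaldehyde, proximity-ligated (BsaI/T4 ligase, 1 h, 37 °C), PCR-amplified and sequenced on an Illumina NextSeq500. Binding signal is each 6-mer's read frequency for a factor divided by its frequency for the GST control.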
# [2] = biological target: T2, ELK1 (Homo sapiens, UniProt P19419 1-428)
# T2 sequence: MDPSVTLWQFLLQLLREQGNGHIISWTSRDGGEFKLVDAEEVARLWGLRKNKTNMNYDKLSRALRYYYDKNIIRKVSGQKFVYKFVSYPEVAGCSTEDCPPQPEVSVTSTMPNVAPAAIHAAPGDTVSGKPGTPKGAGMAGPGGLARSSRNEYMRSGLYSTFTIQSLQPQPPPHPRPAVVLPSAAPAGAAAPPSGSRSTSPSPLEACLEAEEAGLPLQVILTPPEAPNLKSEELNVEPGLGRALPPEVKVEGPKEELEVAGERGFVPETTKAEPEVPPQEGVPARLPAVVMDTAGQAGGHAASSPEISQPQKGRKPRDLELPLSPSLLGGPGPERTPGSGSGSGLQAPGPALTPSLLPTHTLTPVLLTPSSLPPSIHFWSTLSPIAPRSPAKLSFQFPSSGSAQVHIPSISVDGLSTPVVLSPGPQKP
# In short: as §1
# [3] = biological target: T3, GABPA (Homo sapiens, UniProt Q06546 1-454)
# T3 sequence: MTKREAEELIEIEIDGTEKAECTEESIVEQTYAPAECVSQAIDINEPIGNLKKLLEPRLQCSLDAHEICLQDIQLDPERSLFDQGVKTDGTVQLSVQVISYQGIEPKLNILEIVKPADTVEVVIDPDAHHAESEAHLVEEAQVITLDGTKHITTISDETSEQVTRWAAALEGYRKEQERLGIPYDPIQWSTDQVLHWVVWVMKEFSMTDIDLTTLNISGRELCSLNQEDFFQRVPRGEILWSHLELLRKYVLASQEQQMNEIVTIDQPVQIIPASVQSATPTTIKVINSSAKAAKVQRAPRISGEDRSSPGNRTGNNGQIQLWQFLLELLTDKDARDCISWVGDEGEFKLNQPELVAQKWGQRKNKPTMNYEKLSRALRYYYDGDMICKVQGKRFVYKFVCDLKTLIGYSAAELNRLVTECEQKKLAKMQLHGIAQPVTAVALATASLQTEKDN
# In short: as §1
# [4] = biological target: T4, ERG (Homo sapiens, UniProt P11308 1-479)
# T4 sequence: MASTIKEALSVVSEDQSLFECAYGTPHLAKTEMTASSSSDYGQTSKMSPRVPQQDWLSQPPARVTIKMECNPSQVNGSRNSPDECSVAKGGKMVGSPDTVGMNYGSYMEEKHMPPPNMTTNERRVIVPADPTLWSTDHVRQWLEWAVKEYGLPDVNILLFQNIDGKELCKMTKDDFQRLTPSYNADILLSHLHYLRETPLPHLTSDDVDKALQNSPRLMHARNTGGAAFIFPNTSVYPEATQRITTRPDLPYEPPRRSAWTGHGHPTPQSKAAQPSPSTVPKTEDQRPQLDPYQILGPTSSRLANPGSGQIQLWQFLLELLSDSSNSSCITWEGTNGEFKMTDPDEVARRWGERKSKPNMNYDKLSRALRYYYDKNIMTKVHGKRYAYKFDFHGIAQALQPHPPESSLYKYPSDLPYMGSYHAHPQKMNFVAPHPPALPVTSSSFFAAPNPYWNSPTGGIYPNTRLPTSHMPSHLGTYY
# In short: as §1
# [5] = biological target: ELF1 (Homo sapiens, UniProt P32519 1-619)
# Sequence of ELF1 (P32519 whole entry): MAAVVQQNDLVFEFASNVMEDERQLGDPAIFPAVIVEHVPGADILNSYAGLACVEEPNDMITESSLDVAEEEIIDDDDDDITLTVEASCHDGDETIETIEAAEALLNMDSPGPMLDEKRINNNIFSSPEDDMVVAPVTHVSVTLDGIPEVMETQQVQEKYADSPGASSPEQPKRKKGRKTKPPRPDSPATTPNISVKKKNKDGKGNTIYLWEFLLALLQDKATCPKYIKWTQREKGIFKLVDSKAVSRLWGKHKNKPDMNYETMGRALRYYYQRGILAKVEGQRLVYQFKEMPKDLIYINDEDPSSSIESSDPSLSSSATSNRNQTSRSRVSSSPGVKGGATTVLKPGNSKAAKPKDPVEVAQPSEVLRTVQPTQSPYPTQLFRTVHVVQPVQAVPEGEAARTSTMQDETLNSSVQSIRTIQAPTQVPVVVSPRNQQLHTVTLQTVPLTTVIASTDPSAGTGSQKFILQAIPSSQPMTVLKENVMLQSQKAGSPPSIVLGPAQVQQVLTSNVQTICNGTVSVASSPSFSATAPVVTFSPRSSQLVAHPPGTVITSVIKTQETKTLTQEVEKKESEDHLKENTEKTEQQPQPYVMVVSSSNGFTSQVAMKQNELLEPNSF
# In short: as §1
# [6] = biological target: T5, EHF (Homo sapiens, UniProt Q9NZC4 1-300)
# T5 sequence: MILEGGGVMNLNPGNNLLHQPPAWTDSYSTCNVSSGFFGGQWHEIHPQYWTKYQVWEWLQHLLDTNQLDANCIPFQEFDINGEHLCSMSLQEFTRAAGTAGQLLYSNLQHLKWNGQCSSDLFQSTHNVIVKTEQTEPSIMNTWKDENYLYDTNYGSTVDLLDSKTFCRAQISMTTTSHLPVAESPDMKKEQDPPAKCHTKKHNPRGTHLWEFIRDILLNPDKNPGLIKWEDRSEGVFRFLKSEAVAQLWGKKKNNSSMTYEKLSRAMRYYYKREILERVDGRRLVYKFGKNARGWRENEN
# In short: as §1
# [7] = biological target: SPI1 (Homo sapiens, UniProt P17947 1-270)
# In short: as §1
# [8] = biological target: SPIB (Homo sapiens, UniProt Q01892 1-262)
# Sequence of SPIB (Q01892 whole entry): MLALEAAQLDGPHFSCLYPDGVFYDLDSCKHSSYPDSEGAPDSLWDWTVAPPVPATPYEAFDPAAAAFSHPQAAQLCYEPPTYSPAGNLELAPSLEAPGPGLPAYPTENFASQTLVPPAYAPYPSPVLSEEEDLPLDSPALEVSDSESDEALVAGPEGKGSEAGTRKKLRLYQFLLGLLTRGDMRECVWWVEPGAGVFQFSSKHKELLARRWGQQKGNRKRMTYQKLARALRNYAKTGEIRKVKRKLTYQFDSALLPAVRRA
# In short: as §1
# [9] = biological target: T6, ELK3 (Homo sapiens, UniProt P41970 1-407)
# T6 sequence: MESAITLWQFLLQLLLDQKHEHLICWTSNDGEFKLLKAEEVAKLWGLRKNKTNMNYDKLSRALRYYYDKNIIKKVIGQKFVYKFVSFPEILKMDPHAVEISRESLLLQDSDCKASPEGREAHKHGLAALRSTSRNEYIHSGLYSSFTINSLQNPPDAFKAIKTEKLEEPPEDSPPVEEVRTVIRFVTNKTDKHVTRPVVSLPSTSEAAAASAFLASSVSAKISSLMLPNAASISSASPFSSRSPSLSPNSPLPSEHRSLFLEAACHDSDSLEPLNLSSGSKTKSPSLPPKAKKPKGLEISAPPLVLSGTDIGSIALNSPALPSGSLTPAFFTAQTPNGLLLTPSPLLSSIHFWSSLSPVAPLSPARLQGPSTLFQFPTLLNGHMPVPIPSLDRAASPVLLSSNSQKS
# In short: as §1
Sequence,binding signal [1],binding signal [2],binding signal [3],binding signal [4],binding signal [5],binding signal [6],binding signal [7],binding signal [8],binding signal [9]
ATTAGG,"1.06 fold enrichment (6-mer frequency, TF over GST control)","1.06 fold enrichment (6-mer frequency, TF over GST control)","1.1 fold enrichment (6-mer frequency, TF over GST control)","1.05 fold enrichment (6-mer frequency, TF over GST control)","1.06 fold enrichment (6-mer frequency, TF over GST control)","1.1 fold enrichment (6-mer frequency, TF over GST control)","1.07 fold enrichment (6-mer frequency, TF over GST control)","1.06 fold enrichment (6-mer frequency, TF over GST control)","1.1 fold enrichment (6-mer frequency, TF over GST control)"
TGCGGA,"1.35 fold enrichment (6-mer frequency, TF over GST control)","1.27 fold enrichment (6-mer frequency, TF over GST control)","1.2 fold enrichment (6-mer frequency, TF over GST control)","1.37 fold enrichment (6-mer frequency, TF over GST control)","1.32 fold enrichment (6-mer frequency, TF over GST control)","1.37 fold enrichment (6-mer frequency, TF over GST control)","1.85 fold enrichment (6-mer frequency, TF over GST control)","1.29 fold enrichment (6-mer frequency, TF over GST control)","1.23 fold enrichment (6-mer frequency, TF over GST control)"
TTTGTG,"1.31 fold enrichment (6-mer frequency, TF over GST control)","1.2 fold enrichment (6-mer frequency, TF over GST control)","1.13 fold enrichment (6-mer frequency, TF over GST control)","1.14 fold enrichment (6-mer frequency, TF over GST control)","1.09 fold enrichment (6-mer frequency, TF over GST control)","1.15 fold enrichment (6-mer frequency, TF over GST control)","1.12 fold enrichment (6-mer frequency, TF over GST control)","1.09 fold enrichment (6-mer frequency, TF over GST control)","1.17 fold enrichment (6-mer frequency, TF over GST control)"
GATGCA,"1.15 fold enrichment (6-mer frequency, TF over GST control)","1.14 fold enrichment (6-mer frequency, TF over GST control)","1.18 fold enrichment (6-mer frequency, TF over GST control)","1.11 fold enrichment (6-mer frequency, TF over GST control)","1.06 fold enrichment (6-mer frequency, TF over GST control)","1.2 fold enrichment (6-mer frequency, TF over GST control)","1.06 fold enrichment (6-mer frequency, TF over GST control)","1.23 fold enrichment (6-mer frequency, TF over GST control)","1.16 fold enrichment (6-mer frequency, TF over GST control)"
ATACGG,"1.19 fold enrichment (6-mer frequency, TF over GST control)","1.16 fold enrichment (6-mer frequency, TF over GST control)","1.17 fold enrichment (6-mer frequency, TF over GST control)","1.23 fold enrichment (6-mer frequency, TF over GST control)","1.19 fold enrichment (6-mer frequency, TF over GST control)","1.2 fold enrichment (6-mer frequency, TF over GST control)","1.31 fold enrichment (6-mer frequency, TF over GST control)","1.23 fold enrichment (6-mer frequency, TF over GST control)","1.23 fold enrichment (6-mer frequency, TF over GST control)"
CATTCA,"1.17 fold enrichment (6-mer frequency, TF over GST control)","1.14 fold enrichment (6-mer frequency, TF over GST control)","1.1 fold enrichment (6-mer frequency, TF over GST control)","1.17 fold enrichment (6-mer frequency, TF over GST control)","1.13 fold enrichment (6-mer frequency, TF over GST control)","1.05 fold enrichment (6-mer frequency, TF over GST control)","1.07 fold enrichment (6-mer frequency, TF over GST control)","1.12 fold enrichment (6-mer frequency, TF over GST control)","1.16 fold enrichment (6-mer frequency, TF over GST control)"
GCTCAG,"1.16 fold enrichment (6-mer frequency, TF over GST control)","1.17 fold enrichment (6-mer frequency, TF over GST control)","1.24 fold enrichment (6-mer frequency, TF over GST control)","1.18 fold enrichment (6-mer frequency, TF over GST control)","1.21 fold enrichment (6-mer frequency, TF over GST control)","1.11 fold enrichment (6-mer frequency, TF over GST control)","1.07 fold enrichment (6-mer frequency, TF over GST control)","1.12 fold enrichment (6-mer frequency, TF over GST control)","1.11 fold enrichment (6-mer frequency, TF over GST control)"
CGCTCG,"1.17 fold enrichment (6-mer frequency, TF over GST control)","1.08 fold enrichment (6-mer frequency, TF over GST control)","1.11 fold enrichment (6-mer frequency, TF over GST control)","1.05 fold enrichment (6-mer frequency, TF over GST control)","1.19 fold enrichment (6-mer frequency, TF over GST control)","1.04 fold enrichment (6-mer frequency, TF over GST control)","1.08 fold enrichment (6-mer frequency, TF over GST control)","1.12 fold enrichment (6-mer frequency, TF over GST control)","1.11 fold enrichment (6-mer frequency, TF over GST control)"
